Data as given in PubChem BioAssay (NCI).
About 79,000 compounds went through this panel and 15% of them were active in at least one assay; those are over-represented in the sample as a whole. Unmarked numbers belong to inactive results. Calls of active or inactive are those of the source. No stated cut-off is given here; in the data, active means growth inhibition above about 70%; inactive means the rest.

Assay: NCI Yeast Anticancer Drug Screen. Data for the mlh1 rad18 strain (AID 175)
Conditions: S. cerevisiae mlh1 rad18 strain growth inhibition; at 50.0 µM; stronger effect = higher value
Outline: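 Compound-treated yeast growth, normalised to vehicle controls. Strain bears defined DNA repair mutations.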

For C[CH2][Sn]([CH2]C)([S]c1nc(O)cc(=O)[nH]1)[S]c1nc(O)cc(=O)[nH]1, which growth inhibition is on record?
Its growth inhibition is 25.1%.

With CCCC(=O)[O-].N.N.N.N.N.[Co+3].[O-][Cl+3]([O-])([O-])[O-] as the compound, how does the growth inhibition read?
Its growth inhibition is -21.9%.

Which growth inhibition does the source give for COc1ccc(C)cc1C(=O)C[n+]1ccc2ccccc2c1 here?
Its growth inhibition is 0.15%.

Which growth inhibition does the source give for CC(C)[C@]12O[C@H]1[C@@H]1O[C@]13[C@]1(O[C@H]1C[C@H]1C4=C(C(=O)OC4)[C@@H](O)C[C@@]13C)[C@@H]2O here?
The growth inhibition was -12.8%.

For COc1cc(C=C2C(=O)NC(=S)NC2=O)cc(OC)c1OC, which growth inhibition is on record?
Its growth inhibition is -0.95%.

With CCC(C)OC(=O)Nc1cccc(OC(=O)NC)c1 (centres undefined) as the compound, how does the growth inhibition read?
Its growth inhibition is -0.3%.

Which growth inhibition does the source give for COC1=CC=C2[C@@H]3Cc4ccc(OC)c5c4[C@]2(CCN3CCCl)C1O5 (some centres undefined) here?
Its growth inhibition is 10.6%.

Which growth inhibition does the source give for CCC(=O)c1ccc(N)cc1 here?
The growth inhibition was 6.25%.

With CC(C)(C)C1=C(Br)C(Br)(C(C)(C)C)OP1(=O)c1ccccc1 (centres undefined) as the compound, how does the growth inhibition read?
Its growth inhibition is -27.5%.

With [C-]#[O+].[C-]#[O+].[C-]#[O+].[C-]#[O+].[Cr].c1ccc([PH+](CC[PH+](c2ccccc2)c2ccccc2)c2ccccc2)cc1 as the compound, how does the growth inhibition read?
Its growth inhibition is 20.4%.

For CCOC(OCC)/C(=C\N(C)C)N=C(C#N)C#N, which growth inhibition is on record?
Its growth inhibition is -2.05%.

With BrCC[N+]12CC[N+](CCBr)(CC1)C2 (tested in a mixture with another compound) as the compound, how does the growth inhibition read?
The growth inhibition was 42.4%.

For c1cc2[se][se]c3c4cccc5[se][se]c(c(c1)c23)c54, which growth inhibition is on record?
Its growth inhibition is -31.1%.

Which growth inhibition does the source give for CCCC(C)SP(=S)(SC(C)CCC)SC(C)CCC (centres undefined) here?
The growth inhibition was 19.6%.

With CC(C)OP(=O)(NC(=S)c1ccccc1)OC(C)C as the compound, how does the growth inhibition read?
The growth inhibition was 13.9%.

Which growth inhibition does the source give for ClC1OC(Cl)(Cl)C(Cl)(Cl)OC1(Cl)Cl (centres undefined) here?
The growth inhibition was 45.9%.

Which growth inhibition does the source give for CC(=O)Nc1nn[nH]n1 here?
The growth inhibition was 17.5%.

With COC(=O)c1ccccc1NC(C)=O as the compound, how does the growth inhibition read?
Its growth inhibition is 2.15%.

For CC1=C(\C=C/C(C)=C/C=C/C(C)=C/C=C/C=C(C)\C=C\C=C(C)/C=C/C2=C(C)CCCC2(C)C)C(C)(C)CCC1, which growth inhibition is on record?
Its growth inhibition is 45.5%.

With Nc1ccc(Cl)cc1.Nc1ccc(Cl)cc1.Nc1ccc(Cl)cc1.O=C([O-])C(=O)[O-].O=C([O-])C(=O)[O-].[H+].[Ru+5] as the compound, how does the growth inhibition read?
The growth inhibition was 34.5%.

With N#C[CH2][Sn]([c]1ccccc1)([c]1ccccc1)[c]1ccccc1 as the compound, how does the growth inhibition read?
Its growth inhibition is 98.9% (active).

For CCNC(=O)Oc1c(Cl)cc(S(=O)(=O)F)cc1Cl, which growth inhibition is on record?
Its growth inhibition is 26.4%.

With c1ccc(-c2csc3[nH]c4ccccc4[n+]23)cc1 as the compound, how does the growth inhibition read?
The growth inhibition was 6.35%.

With Cc1ccc(P(=S)(c2ccccc2)c2ccccc2)c2ccccc12 as the compound, how does the growth inhibition read?
The growth inhibition was -4.25%.

With C=CC[As+](c1cccc2ccccc12)(c1cccc2ccccc12)c1cccc2ccccc12 as the compound, how does the growth inhibition read?
The growth inhibition was -11.5%.

For C1C2CC3C1C1CN3C21 (centres undefined), which growth inhibition is on record?
Its growth inhibition is 12.2%.

Which growth inhibition does the source give for O=C(O)c1ccc(CI)cc1 here?
The growth inhibition was -16.9%.

For C/C=C/C(=O)[O-].N.N.N.N.N.[Co+3].[O-][Cl+3]([O-])([O-])[O-], which growth inhibition is on record?
Its growth inhibition is -36.1%.

For Cc1nnc(NC2=NCCO2)s1, which growth inhibition is on record?
Its growth inhibition is -4%.

Which growth inhibition does the source give for Cc1ccc(C(=O)Nc2ccc(CP(=O)(O)O)cc2)cc1NC(=O)c1cccc(NC(=O)Nc2cccc(C(=O)Nc3cc(C(=O)Nc4ccc(CP(=O)(O)O)cc4)ccc3C)c2)c1 here?
The growth inhibition was -9.25%.

Which growth inhibition does the source give for CC(=O)OC(C)(C)/C=C/C(=O)[C@](C)(O)[C@H]1[C@H](O)C[C@@]2(C)[C@@H]3CC=C4[C@@H](C[C@H](O)C(=O)C4(C)C)[C@]3(CO)C(=O)C[C@]12C here?
Its growth inhibition is 18.9%.

For O=C(CCCN1CCC2(CC1)C(=O)NCN2c1ccccc1)c1ccccc1, which growth inhibition is on record?
The growth inhibition was -2.15%.

With CN(C1CCCC1)C1CCCC1 as the compound, how does the growth inhibition read?
The growth inhibition was -7.7%.

With CCOc1ccc(/C=C/c2cc(OC)c(OC)c(OC)c2)cc1 as the compound, how does the growth inhibition read?
Its growth inhibition is -34.2%.

With CCCOP(=O)(OCCC)C(=O)Nc1ccc(Br)cc1 as the compound, how does the growth inhibition read?
Its growth inhibition is -9.5%.

For COC(=O)C1c2cc(OC)c(OC)cc2C(=O)N2CCc3cc4c(cc3C12)OCO4 (centres undefined), which growth inhibition is on record?
Its growth inhibition is 9.2%.

For COc1ccc(CC(C)NO)cc1 (centres undefined), which growth inhibition is on record?
The growth inhibition was -32.5%.

Which growth inhibition does the source give for S=P(NCc1cccc(CNP(=S)(N2CC2)N2CC2)c1)(N1CC1)N1CC1 here?
The growth inhibition was 9.4%.

For CNP(=S)(Oc1cc(Cl)c(Cl)cc1Cl)N1CCN(c2ccc(Cl)cc2)CC1 (centres undefined), which growth inhibition is on record?
Its growth inhibition is 16.4%.
